Test results reported in PubChem BioAssay (EPA / NIEHS).
Inconclusive results are not listed. Calls of active or inactive are those of the source. How the source made its calls: active means hit-call score of the fitted dose curve at least 0.9, where 1 is the maximum; inconclusive means response in the unintended direction; inactive means score below 0.9.

These compounds were tested against rat Adrenergic Receptor, Alpha 2 (Adra2), Non-selective Binding, Adra2a (gene 25083) (UniProt P22909) (assay: NVS_GPCR_rAdra2_NonSelective: NovaScreen (NVS) G Protein-Coupled Receptor Assay for rat Adrenergic Receptor, Alpha 2 (Adra2), Non-selective Binding (AID 2283299)).
Method: NVS_GPCR_rAdra2_NonSelective is a biochemical, single-readout assay that uses extracted gene-proteins from Rat cortical membranes in a tissue-based cell-free assay. Measurements were taken 1.25 hours after chemical dosing in a 48-well plate.NVS_GPCR_rAdra2_NonSelective is one of one assay component(s) measured or calculated from the NVS_GPCR_rAdra2_NonSelective assay. It is designed to make measurements of radioligand binding, a form of binding reporter, as detected with scintillation counting signals by Filter-based radiodetection technology.Data from the assay component NVS_GPCR_rAdra2_NonSelective was analyzed into 1 assay endpoint. This assay endpoint, NVS_GPCR_rAdra2_NonSelective, was analyzed in the positive analysis fitting direction relative to DMSO as the negative control and baseline of activity. Using a type of binding reporter, loss-of-signal activity can be used to understand changes in the binding as they relate to the gene Adra2a. Furthermore, this assay endpoint can be referred to as a primary readout, because the performed assay has only produced 1 assay endpoint. To generalize the intended target to other relatable targets, this assay endpoint is annotated to the gpcr intended target family, where the subfamily is rhodopsin-like receptor.
Binding assays used specific radioligands (tritiated, iodinated) with non-radioactive competitive displacement ligands in agonist or antagonist protocols (as indicated) and various reference compounds and inhibitors to titrate specific binding to receptors and transporters. Most enzyme assays (CYPs, kinases, phosphatases, proteases, HDACs) used recombinant protein and specific substrates (fluorescence mostly, some colorimetric and radioactive) and inhibitors, followed by a biochemical separation of substrate and product. All assays for the biochemical HTS were initially run in duplicate at a single concentration (10 uM for CYP450 assays and 25 uM for all others). […] Each assay was run with positive and negative controls, and concurrent controls on every plate. The follow-up (secondary) screen tested active chemical-pairs in concentration series, as well as a few additional assays not tested in the primary screen, some selected negative inactives, and several cases re-run in the concentration series for confirmatory purposes.

Chain of rat Adrenergic Receptor, Alpha 2 (Adra2), Non-selective Binding, Adra2a (gene 25083) (P22909 whole entry, looked up): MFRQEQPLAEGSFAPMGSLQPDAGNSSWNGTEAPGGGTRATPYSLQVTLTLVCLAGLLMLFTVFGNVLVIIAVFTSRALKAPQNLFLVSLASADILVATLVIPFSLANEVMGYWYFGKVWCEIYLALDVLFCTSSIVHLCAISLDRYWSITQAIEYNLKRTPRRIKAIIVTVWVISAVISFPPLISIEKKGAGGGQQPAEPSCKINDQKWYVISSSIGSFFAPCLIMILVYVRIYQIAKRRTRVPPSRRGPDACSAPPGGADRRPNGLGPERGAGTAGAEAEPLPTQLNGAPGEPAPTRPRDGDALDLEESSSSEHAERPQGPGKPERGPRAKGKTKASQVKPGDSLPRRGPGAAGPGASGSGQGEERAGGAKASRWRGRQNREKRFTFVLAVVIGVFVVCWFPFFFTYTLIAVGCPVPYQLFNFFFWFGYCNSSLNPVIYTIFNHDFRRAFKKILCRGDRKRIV

AC50, active:
Clc1cc(Cl)c2c(c1)N=C1CCCCCN1C2 1.57 µM, O=c1[nH]sc2ccccc12 1.55 µM, CCN(CC)C(=O)c1cc(S(=O)(=O)Cc2ccccc2)c(N2CCC(c3ccccc3)CC2)cc1N(CC)CCN(C)C 15.2 µM, CN(C)c1ccc(C(=C2C=CC(=[N+](C)C)C=C2)c2ccc(N(C)C)cc2)cc1 1.15 µM, CCN(Cc1cccnc1)C(=O)c1cccc(Cl)c1[C@]1(C)C(=O)N(Cc2ccc(OC)cc2OC)c2ccc(Cl)cc21 6.92 µM, CCCCCCCCCCCC[N+](C)(C)C 19.1 µM, COc1cccc([C@H](O)C2CCN(CCc3ccc(F)cc3)CC2)c1OC 1.58 µM, CCOC(=O)O[C@H](C)OC(=O)c1ccc2c(c1)cc(C(=O)NC1CCN(C(C)C)CC1)n2Cc1cc(-c2ccc(Cl)s2)on1 5.66 µM, CC/C(=C(/CC)c1ccc(O)cc1)c1ccc(O)cc1 36.3 µM, COc1ccc2cc(S(=O)(=O)N[C@H](CC(=O)N[C@H](Cc3ccc(CN4[C@H](C)CCC[C@@H]4C)cc3)C(=O)N(C)C(C)C)c3ccc4c(c3)OCO4)ccc2c1 23.9 µM, NCc1cccc(C2CCN(C(=O)c3ccc(C#Cc4ccccc4F)o3)CC2)c1 14.4 µM
